Where “and” joins values, the source holds several entries; their conditions need not be identical. Identical values can stand only once. Screen size: about 290,000 compounds; about 27,000 (9.3%) were called active. The sample as a whole holds a higher share of actives than the screen did. Values without a mark were called inactive. Cut-off read from the data, not from the text of the source: active = inhibition mostly above about 28% (no sharp cut-off); inactive = mostly below about 43%.
Test: A qHTS for Small Molecule Inhibitors of Shiga Toxin; note: 0% is about no effect
Settings: Vero cells, Shiga toxin protein synthesis inhibition reporter; at 38.7 µM, hits give high values

Row | SMILES | inhibition
1 | O=C(Cc1coc2ccc3ccccc3c12)NCc1cccs1 | 1.44%
2 | CCc1nccn1CCC(=O)N1CCCC(N2CCN(c3ccccc3F)CC2)C1 (stereo unspecified) | -3.27%
3 | O=C(CNC(=O)c1ccc(F)cc1)c1ccccc1 | 90.2% (active)
4 | COc1ccc(/C=N/n2nnnc2N)cc1OC | -3.85%
5 | Fc1ccc(CSc2nnc(-c3cc4c(s3)-c3ccccc3CC4)o2)cc1 | -15%
6 | Cc1noc(C)c1-c1ccc2ncnc(NC(C)c3ccco3)c2c1 (stereo unspecified) | 30.2%
7 | COCCCNC(=O)CN1C(=O)CSc2ccc(S(=O)(=O)N3CCOCC3)cc21 | 15.9%
8 | COCCNC(=S)c1ccc(OC)cc1 | 13%
9 | Cc1cccc2c1cnn2C(=O)CCC(=O)NC1CCCCC1 | -4.08%
10 | O=C(Nc1cccc(Cl)c1N1CCOCC1)c1ccc2c(c1)OCCO2 | 121%
11 | CSCC[C@H](NC(=O)N1CCn2c1nc1ccccc12)C(=O)NCc1ccc2c(c1)OCO2 | -0.771%
12 | O=C(Nc1ccc(CN2CCOCC2)cc1)c1cc(Cl)ccc1Cl | -2.33%
13 | COc1ccc2nc(NC(=O)NC3CCCCC3)sc2c1 | 96.4% (active)
14 | COc1ccc(C)cc1NC(=S)N1CCOCC1 | -10.3%
15 | COc1ccc(Nc2nc(=O)[nH]nc2C)cc1 | 16.1%
16 | Cn1cc(C(=O)c2ccc(Cl)cc2Cl)cc1C(=O)NN | -5.33%
17 | O=C(c1c(F)cccc1Cl)N1CCN(c2ccccn2)CC1 | -18.5%
18 | COc1cccc(/C=C2\Sc3ccc(C(=O)NCC4CCCO4)cc3N(C)C2=O)c1 (stereo unspecified) | 11.4%
19 | CCCc1cc(=O)oc2c(C)c(OCC(=O)NCc3ccccn3)ccc12 | -5.37%
20 | Cc1ccc(C(=O)N(CC(=O)NC2CCCC2)c2ccc(F)cc2)s1 | -7.38%
21 | Cc1ccc(-n2nc(C)c(/C=N/NC(=O)c3cccs3)c2Cl)cc1 | 41% (active)
22 | C/C(=N\N1CCN(Cc2ccc(C)cc2)CC1)c1ccco1 | 31.8% (active)
23 | COc1ccc(OCCCCN2CCC(C)CC2)cc1 | -6%
24 | CCCC(=O)Nc1c(O)c2ccccc2[nH]c1=O | 25.5%

Row | SMILES | inhibition
25 | COc1ccc(-c2ccc(C3C4C=CCCC4(C)C(=O)N3Cc3ccccc3)c(F)c2)cc1OC (stereo unspecified) | -1.56%
26 | O=C(COC(=O)c1ccc(F)cc1)NCCCc1ccccc1 | -1.67%
27 | O=C(CCOc1ccccc1)NCc1ccccc1 | -3.66%
28 | COc1ccc2oc(C(=O)NCc3ccco3)c(C)c2c1 | 57% (active)
29 | Cc1cccc(NC(=S)NC(=O)c2ccc(Br)o2)c1 | 105% (active)
30 | O=C(CN1C(=O)NC2(CCCCC2)C1=O)NCCc1c[nH]c2ccccc12 | -14%
31 | COc1ccc(/C=C(\C#N)C(=O)ONC2=NCCCCC2)cc1 | 20.9%
32 | COc1ccc(/C=C/C(=O)Nc2ccc(C34CC5CC(CC(O)(C5)C3)C4)cc2)cc1OC | 90.8% (active)
33 | CCc1nn(CCCC(=O)Nc2ccc(C)cc2C)c(=O)c2cc3occc3n12 | -5.79%
34 | Cc1ccc(CN(CC(=O)NC2CCCCC2)C(=O)c2csnn2)cc1 | -2.02%
35 | O=C(O)c1ccccc1-c1ccccc1C(=O)Nc1cccc2ccccc12 | -18.7%
36 | O=S(=O)(c1ccccc1)c1nc(-c2ccccc2)oc1NCCCN1CCOCC1 | -13.1%
37 | C=CCn1c(C23CC4CC(CC(C4)C2)C3)n[nH]c1=S | -6.65%
38 | O=C(NCc1ccccc1Cl)C1CCN(S(=O)(=O)c2cccc3nonc23)CC1 | 9.83%
39 | C=CCc1cc(C)ccc1OCCCn1ccnc1 | -4.77%
40 | O=C(NCCCN1CCOCC1)c1ccccc1NS(=O)(=O)c1ccc(F)cc1 | 43.2%
41 | Cc1cc(NS(=O)(=O)c2ccc(NC(=O)c3cccnc3)cc2)nc(C)n1 | 2.23%
42 | Cc1nn(C)c(Cl)c1CN1CCC(n2nccc2NC(=O)C2CCCC2)CC1 | -4.44%
43 | COc1ccc(S(=O)(=O)NCC(=O)NC2CC2)cc1OC | -5.35%
44 | O=S(=O)(Nc1ccc2[nH]ncc2c1)c1ccccc1Cl | -6.01%
45 | O=C(Nc1ccc(Cl)cc1)Nc1nnc(/C=C/c2ccccc2)s1 | -5.24%
46 | c1ccc(C2=Nc3cccc4cccc(c34)N2)cc1 | 3.03%
47 | COc1ccc(OCc2cc(C(=O)N3CCCC3)no2)c2ccccc12 | 147% (active)
48 | COc1cccc(C(=O)Nc2ccc(N3CCN(C(=O)c4ccco4)CC3)cc2)c1 | 2.21%

Row | SMILES | inhibition
49 | O=C(O)c1[nH]c2ccccc2c1C(c1cccc(O)c1)c1c(C(=O)O)[nH]c2ccccc12 | -5.15%
50 | O=C(Nc1ccc(N2CCOCC2)cc1)c1ccc(-c2ccccc2[N+](=O)[O-])o1 | 46.4% (active)
51 | O=C(C[n+]1cc(Br)cc2ccccc21)c1ccc(F)cc1 | -6.12%
52 | CCCc1cc(-c2n[nH]c(=S)n2CC)c2ccccc2n1 | -6.2%
53 | CCOc1ccc(S(=O)(=O)NCc2ccc3c(c2)OCO3)cc1C | -11.3%
54 | O=C(CNC(=O)c1ccco1)OCC(=O)c1ccccc1 | 46.8%
55 | Cc1ccc(-n2cc3ccc([N+](=O)[O-])cc3n2)cc1 | 57.1% (active)
56 | COC(=O)c1cc(NC2c3ccccc3C(=O)N2c2ccc(Cl)cn2)cc(C(=O)OC)c1 (stereo unspecified) | 27.1%
57 | O=C1CCC(=O)N(c2ccccc2)N1 | -5.13%
58 | Cc1cccc[n+]1CC(=O)c1ccccc1 | 5.04%
59 | COCc1cc(C)n(CC(=O)NCC2CCCO2)c(=O)c1C#N (stereo unspecified) | -20.7%
60 | CC(=O)c1c(C)n(-c2ccc(C)cc2)c2ccc(O)cc12 | -16.2%
61 | O=C(CSCc1ccc(Cl)cc1)N1CCCCC1 | 91.4% (active)
62 | Cc1c(C(=O)N/N=C/c2ccccc2)[nH]c2c([N+](=O)[O-])cccc12 | -9.32%
63 | O=C(c1cc2cc(Br)cc(Br)c2oc1=O)N1CCOCC1 | 11.8%
64 | O=C(O)CCCc1ccccc1 | -13.8% and 15.3%
65 | Cc1ccc(CN(CC(=O)NCC2CCCO2)S(=O)(=O)c2ccc(C)cc2)cc1 (stereo unspecified) | -7.48%
66 | CN(C(=O)CN1C(=O)/C(=C/c2ccc(Cl)cc2)SC1=S)C1CCS(=O)(=O)C1 (stereo unspecified) | -7.14%
67 | CCOC(=O)N1CCN(C(=O)CNC(=O)Cc2ccc(Cl)cc2)CC1 | -2.93%
68 | CC(=O)c1cnc(-c2ccccc2)s1 | 59% (active)
69 | Cc1nn(C)cc1/C=N/NC(=O)c1sc2ccccc2c1Cl | 25%
70 | Cc1ccc(NC(=O)C(CC(=O)O)C2CCCO2)c(C)c1 (stereo unspecified) | -1.94%
71 | Cc1ccc(N2CCN(c3ccc(C)cc3)C2c2ccccn2)cc1 | 57.4% (active)
72 | Oc1ccc(N=Nc2nccs2)c(O)c1 | 58.3% (active)

Row | SMILES | inhibition
73 | CC(C)c1ccc(Nc2ncccc2C#N)cc1 | 52.3% (active)
74 | CCOC(=O)c1c(C)[nH]c(C)c1S(=O)(=O)NCCCc1ccco1 | -3.37%
75 | O=C(C(=O)N1CCc2ccccc2C1)c1c[nH]c2ccccc12 | 25.1%
76 | O=C(O)CCCn1c(=O)c2cccn2c2ccc(F)cc21 | -8.92%
77 | CCC(=O)N1CCCc2ccccc21 | 14.2%
78 | CCOC(=O)c1ccccc1NS(=O)(=O)c1c(C)nc2sccn2c1=O | -9.62%
79 | Cc1ccc2cc(CCNC(=O)c3c(-c4ccccc4Cl)noc3C)c(=O)[nH]c2c1 | -3.3%
80 | Cc1nnc2n1N=C(c1ccccc1)CS2 | -5.72%
81 | Cc1nn(C(=O)c2ccoc2C)c(N)c1-c1ccccc1 | 131% (active)
82 | O=C(CN1CCC(O)(c2cccc(C(F)(F)F)c2)CC1)NCCc1ccccc1 | -6.9%
83 | Cc1cc(NC(=O)COc2ccc(Cl)cc2Cl)n(CCC#N)n1 | 87.8%
84 | CN(C)Cc1c(O)ccc2c(=O)c(-c3ccccc3Cl)coc12 | 2.96%
85 | COCC1CCN(C(=O)C2CCC(=O)N(CC3CCCCC3)C2)CC1 (stereo unspecified) | 19.8%
86 | C=CCNC(=O)c1cc(-c2ccccc2O)on1 | 98.8% (active)
87 | COc1cc(SC)ccc1C(=O)Nc1cc(C)ccn1 | 71.5% (active)
88 | O=C(COc1ccc(Cl)cc1)NCCC1=CCCCC1 | 19.6%
89 | Cn1c(=O)c2c(nc(N3CCCCCC3)n2CC(=O)c2ccc(Br)cc2)n(C)c1=O | 2.71%
90 | Cc1nc(C)c(-c2csc(NCCc3ccccc3)n2)s1 | 13.4%
91 | Cc1[nH][nH]c(=O)c1C(c1ccc2c(c1)OCO2)c1c(C)[nH][nH]c1=O | -5.46%
92 | Cc1n[nH]c(C)c1S(=O)(=O)N1CCCC(C(=O)Nc2ccc(Br)cc2)C1 (stereo unspecified) | 3.93%
93 | COC(=O)c1cc(S(=O)(=O)NCC2CCN(Cc3ccc(Cl)cc3)CC2)cn1C | -0.168%
94 | Cc1nc(-c2ccccc2)sc1-c1nnc(C2CC2)o1 | 87.2% (active)
95 | CC(C)(C)NS(=O)(=O)c1ccc(NC(=O)NC2CCCCC2)cc1 | 56.6%
96 | COc1ccc(-c2nc3ccccc3n2CCC(C)C)cc1OC | -2.89%

Source: PubChem BioAssay AID2315 (National Center for Advancing Translational Sciences (NCATS), 2010)
